Screens from PubChem.
PTHR1 agonist: qHTS for PTHR1 Agonists: Primary Screen | Parathyroid hormone/parathyroid hormone-related peptide receptor (Homo sapiens), Q03431 | HEK293 GP2 PTHR1 cells, GloSensor cAMP luminescence, 1 h | Potency, µM (series often up to 115 µM), for the others: top-dose activation, actives largely listed as activators | 410,000 tested, 0.075% active; note: potency is the fitted concentration of half-maximal effect; nearly all actives have a fitted effect of over 55% in size
Target sequence (Q03431 whole entry, looked up): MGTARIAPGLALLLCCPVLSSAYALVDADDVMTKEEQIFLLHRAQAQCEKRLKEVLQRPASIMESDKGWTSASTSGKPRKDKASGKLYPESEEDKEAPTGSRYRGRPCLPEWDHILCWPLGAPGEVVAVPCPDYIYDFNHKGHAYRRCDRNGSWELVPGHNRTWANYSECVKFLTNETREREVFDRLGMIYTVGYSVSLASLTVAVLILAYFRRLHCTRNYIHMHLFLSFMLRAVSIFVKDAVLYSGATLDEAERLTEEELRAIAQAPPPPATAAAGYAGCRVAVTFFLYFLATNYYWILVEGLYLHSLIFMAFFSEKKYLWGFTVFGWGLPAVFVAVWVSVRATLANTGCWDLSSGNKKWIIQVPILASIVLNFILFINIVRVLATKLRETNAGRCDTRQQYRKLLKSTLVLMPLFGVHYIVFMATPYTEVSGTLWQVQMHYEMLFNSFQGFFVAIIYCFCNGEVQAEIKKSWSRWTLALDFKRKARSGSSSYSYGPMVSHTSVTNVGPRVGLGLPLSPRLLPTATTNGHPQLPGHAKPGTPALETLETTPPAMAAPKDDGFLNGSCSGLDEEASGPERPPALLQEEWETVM
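HEK-293-derived GP2 cells expressing PTHR1 and a GloSensor cAMP reporter, 3,000/well, plated overnight, given luciferin plus IBMX (each 0.5 mM as added) for 1 h at 37 °C, then compound for 1 h at 37 °C. Luminescence was read after 15 min at room temperature.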
TCR act: Activators of T cell receptors: qHTS campaign; primary human leukocytes, anti-CD3, IL-2 HTRF, 48 h; Potency, µM (titrated, usually from 9.22 µM), inactives show at the top dose activation of IL-2 secretion, usual class: activators; 330,000 tested, under 10 active; AID 504894, 2011; note: % of control where 0% means no effect
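Using a-CD3 beads without co-stimulation, primary human leukocytes were exposed to compounds for 48 hr. An HTRF IL-2 kit measured the cytokine, with europium-to-d2 energy transfer producing emission at 665nm upon 320nm excitation.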
BCR signal inh: qHTS Assay to Find Inhibitors of Chronic Active B-Cell Receptor Signaling | Potency, µM (doses to about 46.1 µM), for inactives: at the highest dose activity change, negative = inhibition, usual class: inhibitors | ABC-DLBCL IkBa-CBG/CBR reporter, luminescence ratio, 4 h | 340,000 tested, 0.05% active; active = well fitted inhibition curve with a large enough effect in the signal ratio, with a control signal flat, not every such curve was filed as active; inconclusive = small, poorly fitted or top-dose-only effect, or effect the other way, or a change in a side signal; the % refers to the signal ratio;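 note: potency is the fitted concentration of half-maximal effect; plate controls were basal doxycycline-induced cells for no effect and cells given 10 µM MG132 for full effect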
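Compounds up to 46 uM were incubated four hours with TMD8 cells whose green CBG68 luciferase is fused to IkappaBalpha; red CBR luminescence normalised the signal, and concentration-effect curves were fitted to fusion, red and ratio data.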
Mito fusion act: qHTS Assay for Small Molecule Inhibitors of Mitochondrial Division or Activators of Mitochondrial Fusion; S. cerevisiae fusion-defective mutant growth rescue, CellTiterGlo 48 h; Potency, µM (top dose mostly 46.1 µM), inactives show at the top dose growth rescue (activation), most hits filed as activators; 320,000 tested, 0.23% active; note: potency is the fitted concentration of half-maximal effect; % of control where 0% means no effect; nearly all actives have a fitted effect of over 45% in size
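Read-out: ATP-based luminescence (CellTiterGlo, 10 min ambient) reporting growth of fusion-defective ts yeast after 48 hours at 37C on glycerol/ethanol YPEG medium in the presence of compound.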
BRCA1 expr act: qHTS Assay to Identify Small Molecule Activators of BRCA1 Expression; MCF7-BRCA1-FFLuc reporter, luminescence, 48 h; response scale: scaled: vehicle 0%, 10 µM genistein 100%; AID 624202, 2012; 380,000 tested, 1.1% active; Potency, µM (series often up to 46.1 µM), inactives show top-dose activation, most hits filed as activators; note: potency is the fitted concentration of half-maximal effect; nearly all actives have a fitted effect of over 80% in size
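Quantitative HTS in MCF7 cells stably reporting BRCA1 expression via firefly luciferase. Compound treatment lasts 48 h at 37 °C in phenol-red free MEM. Activation is expressed relative to genistein at 10 microM and DMSO.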
IL-2 act: qHTS of IL-2 Activators. IL-2 activation reporter assay, cell-based qHTS; stimulated with anti-CD3/CD4/CD28 beads; in transgenic mouse T cells. activation, % (series mostly up to about 46 µM). 360,000 tested, 0.065% active. AID 652025, 2013; in the data active = activation above about 50%; inconclusive = mostly about 30% to 49%; note: 0% is about no effect
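Using fluorescent plate cytometry, EGFP and DsRed are detected in transgenic mouse T cells stimulated 18 h at 37 degrees C with antibody-coated beads after 60 min compound pretreatment.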
* hit, by the source's call; i = inactive; u = inconclusive; x = not tested or not shown; ! = not active in a repeat; [ ] = remark or other dose. Most compounds without a hit are left out; they make up all but 1.3% or so of the library. Unless noted, calls come from the whole dose curve; as a rule, active = well fitted curve in the direction sought with a large enough effect; inconclusive = small, poorly fitted or top-dose-only effect, or another doubt; inactive = no such curve, though single readings can be large; an effect the other way counts as inactive or inconclusive.

SMILES	PTHR1 agonist	TCR act	BCR signal inh	Mito fusion act	BRCA1 expr act	IL-2 act
O=C(Nc1ccccc1Cl)NC1CCCCCCC1	-12%	2%	2%	2%	14µM*	1
Cc1cc(C)c2nc(N3CCN(C(=O)c4ccco4)CC3)sc2c1	-11%	1%	u	7%	13µM*	0
COC(=O)c1c(-c2ccc(S(C)(=O)=O)cc2)sc2ccc(OC)cc12	-51%	4%	u	x	4.5µM*	-2
O=[N+]([O-])c1ccc(/C=C/c2ccncc2)cc1	i	1%	u	1%	10µM*	-3
COCCC(=O)Nc1c(-c2ccccc2)c2cc(Br)ccc2[nH]c1=O	-12%	-4%	-1%	-2%	2%	0
CC(C)OCC(O)CN1CCC(Cc2ccccc2)CC1 (stereo not drawn)	i	3%	0%	1%	0%	0
C[C@@H](CN1CCC(Cc2ccccc2)CC1)[C@@H](O)c1ccc(O)cc1	-6%	-4%	1%	23µM*!	0%	0
O=C(O)c1cccc(CN2C(=O)c3ccccc3C2=O)c1	u	6%	-1%	-2%	-2%	1
c1nc(SSc2ncc3n[nH]nc3n2)nc2n[nH]nc12	x	x	x	x	11%	x
COc1ccc(-c2ccccc2C2=CC(=O)CC(C)(C)C2=O)cc1	-25%	x	x	x	-18%	-3
O=C(CSc1nc2ccc(Cl)cc2[nH]1)c1cccs1	-22%	10%	u	6%	-35%	2
O=[N+]([O-])c1cccc(-c2nc3ccc([N+](=O)[O-])cc3[nH]2)c1	-47%	-1%	0%	4%	5µM*	-1
Clc1cccc(Cl)c1CSc1cc2c(nn1)-c1ccccc1CC2	i	2%	2%	-1%	30%	51*
C=CCn1c(NC(=O)c2ccco2)c(S(=O)(=O)c2ccccc2)c2nc3ccccc3nc21	x	x	u	6%	x	x
CC(C)C(=O)Nc1cccc(NC(=O)c2cc3ccccc3o2)c1	-14%	-4%	u	18%	10µM*	-3
O=C(Nc1ccc(Br)cc1F)c1ccc2nsnc2c1	21%	-3%	-8%	3%	u	-2
Cc1cc(C)c(NS(=O)(=O)c2ccc(-c3cnc(C4CC4)o3)cc2)c(C)c1	i	x	x	x	-62%	x
O=C(N/N=C/c1ccc(OCc2ccccc2)cc1)c1cc[n+](Cc2ccccc2)cc1	i	1%[46.1 µM]	-10%	-3%	3.5µM*	0
COCCN(Cc1cc2ccc(C)c(C)c2nc1Cl)C(=O)N1CCOCC1	-4%	0%	-10%	4%	0%	-1
Cc1cc(C)n(CC(O)COc2ccc(Cl)cc2Cl)n1 (stereo not drawn)	-24%	8%	-2%	-7%	11µM*	-1
COC(=O)c1cccc(NC(=O)c2ccc(OC)c(Cl)c2)c1	i	6%	u	-2%	5µM*	-2
COc1cc(/C=N\n2nnnc2N)ccc1OCc1ccc(F)cc1	i	4%	-8%	0%	20%	-1
Cc1ccc2oc(-c3ccc(NC(=O)COc4ccccc4)cc3O)nc2c1	x	x	x	x	59%	x
O=C(NC(=S)Nc1cccc2[nH]ncc12)c1ccccc1	-6%	-1%	u	6%	10µM*	3
CSc1ncc(CN2CCCC(C(=O)Nc3ccc(-c4ccco4)cc3)C2)cn1 (stereo not drawn)	i	3%	-10%	-1%	17%	1
SMILES	PTHR1 agonist	TCR act	BCR signal inh	Mito fusion act	BRCA1 expr act	IL-2 act
COc1ccc(C(=O)NC(=O)Nc2ncccc2C)cc1	-10%[57.5 µM]	0%	-7%	-1%	2.8µM*	-1
COc1ncnc2c1ncn2CCCNCc1ccc(C)o1	-5%	x	x	x	6%	1
COc1ccc(C2=Nn3c(nnc3-c3ccc(OC)cc3)SC2)cc1	u	4%	6.5µM*	u	-73%	-3
O=C(CN1CCN(S(=O)(=O)c2ccc(F)cc2)CC1)Nc1ccc(F)cc1F	i	-3%	u	35µM*	39%	0
CCc1nnc(NC(=O)/C=C/c2ccco2)s1	-12%	-7%[46.1 µM]	u	1%	4µM*	0
N#C/C(C(=O)c1ccccc1)=C1/CCCN1	-11%[57.5 µM]	-4%	3%	0%	31%	-1
COc1cc2nc(N3CCCCC3)nc(NC3CCN(C)CC3)c2cc1OC	x	x	x	x	-51%	x
Cc1nnc(SCC(=O)N2c3ccccc3C(C)(c3ccccc3)CC2(C)C)s1 (stereo not drawn)	-27%	2%[46.1 µM]	4%	16µM*	-74%	-6
COCCn1c(C)cc(C(=O)COC(=O)c2ccc(NC(=O)CC#N)cc2)c1C	-28%	3%	u	3%	2.8µM*	2
COc1ccc(CNC(=S)N/N=C(/C)c2ccccc2)cc1	-15%	4%	-25%	14%	7.1µM*	-7
COc1ccc(-c2nn3c(-c4cc(C)[nH]n4)nnc3s2)cc1	x	x	x	x	16%	x
O=C(Nc1ccc(N2CCCC2)cc1)c1cc2ccccc2o1	-24%	3%	u	-2%	8.9µM*	2
O=C(N=C1N=C2C=CC=CN2Cc2ccccc21)c1ccc(S(=O)(=O)N2CCOCC2)cc1	-46%	-4%	u	-1%	10µM*	0
COc1cc(/C=N/Nc2nncc3ccccc23)cc(OC)c1OC	-61%	-2%	u	4%	7.1µM*	-3
Cc1ccc(-c2nc(-c3ccncc3)no2)cc1C	-30%	-1%	u	-13%	u	-2
COc1cc(N(C)C)c(OC)cc1/C=C1\Cc2ccccc2C1=O	x	x	x	x	-25%	x
O=C(Cc1ccccc1)Nc1ccc(N2CCCC2)cc1	i	3%	1%	-1%	17%	3
CCOC(=O)c1c(-c2ccccc2)csc1NC(=O)/C(C#N)=C/c1ccc(O)c(OC)c1	-4%	-4%[46.1 µM]	24%	13%	-44%	58*
O=C(CC1CCCC1)Nc1nc2ccccc2[nH]1	i	-16%	u	-2%	3.2µM*	1
O=C(NCCc1ccccc1)c1cnc2n(c1=O)CCS2	i	4%	u	0%	7.1µM*	-3
Cc1nc2c(-c3ccccc3)c(C)[nH]n2c(=O)c1Cc1ccc(Br)cc1	-31%	x	x	x	x	x
CC1CCN(C(=O)CSc2nnc(-c3ccccc3)o2)CC1	i	x	x	x	x	x
C=CCn1cnc2c(NCc3ccccc3)ncnc21	-6%	-2%	u	-6%	4µM*	0
Cc1ccc(N2Cc3ccccc3C2=S)cc1	-25%	2%	u	1%	4µM*	1
CCSc1nnc(NC(=O)/C=C/c2ccco2)s1	i	-1%	u	-1%	16%	2
